IDE exosite FP: displaces the probe from the exo-site of human IDE. P14735. 6.3% of 17,000 active. z-score at 20 µM. purified IDE, FL-6b probe fluorescence polarization; hits give low values;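 active = z-score of -3 or lower, meaning strong loss of probe binding signal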;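 also: His-tagged human IDE residues 42-1019 made in E. coli with 30 nM FL-6b probe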
Target sequence (P14735 42-1019 limits assumed): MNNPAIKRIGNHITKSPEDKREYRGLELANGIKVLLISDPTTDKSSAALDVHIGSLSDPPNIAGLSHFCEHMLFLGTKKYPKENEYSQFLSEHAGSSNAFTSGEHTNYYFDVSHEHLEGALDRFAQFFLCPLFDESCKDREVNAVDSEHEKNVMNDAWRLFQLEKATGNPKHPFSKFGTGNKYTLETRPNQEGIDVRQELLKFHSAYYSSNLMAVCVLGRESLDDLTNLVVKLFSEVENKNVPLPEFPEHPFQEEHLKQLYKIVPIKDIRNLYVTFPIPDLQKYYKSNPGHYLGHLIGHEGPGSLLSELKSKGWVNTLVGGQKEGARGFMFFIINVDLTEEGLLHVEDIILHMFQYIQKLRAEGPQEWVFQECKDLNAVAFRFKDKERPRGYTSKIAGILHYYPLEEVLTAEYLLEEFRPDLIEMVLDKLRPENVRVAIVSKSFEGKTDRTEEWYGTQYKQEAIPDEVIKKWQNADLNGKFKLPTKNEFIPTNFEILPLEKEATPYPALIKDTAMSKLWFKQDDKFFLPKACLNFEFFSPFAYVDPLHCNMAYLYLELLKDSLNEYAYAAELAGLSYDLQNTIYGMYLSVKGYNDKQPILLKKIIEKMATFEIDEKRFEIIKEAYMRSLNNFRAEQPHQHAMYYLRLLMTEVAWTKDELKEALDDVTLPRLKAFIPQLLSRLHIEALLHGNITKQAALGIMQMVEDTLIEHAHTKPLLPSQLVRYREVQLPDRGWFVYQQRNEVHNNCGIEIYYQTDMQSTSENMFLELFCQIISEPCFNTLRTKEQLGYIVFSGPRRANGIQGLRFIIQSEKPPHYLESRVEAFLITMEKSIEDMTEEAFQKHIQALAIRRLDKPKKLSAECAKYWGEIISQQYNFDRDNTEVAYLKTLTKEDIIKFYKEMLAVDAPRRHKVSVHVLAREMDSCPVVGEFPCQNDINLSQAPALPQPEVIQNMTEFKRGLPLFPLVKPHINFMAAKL
* = called active by the depositor. The full list was thinned out, with hits kept by preference.

SMILES	IDE exosite FP
O=C(Nc1cc(F)ccc1F)N1CC(=O)N2[C@@H](CO)[C@@H](c3ccc(-c4cccnc4)cc3)[C@@H]2C1	1.9
COCC#Cc1ccc([C@@H]2[C@@H](CO)N3C(=O)CN(C(=O)c4cccnc4)C[C@@H]23)cc1	0.94
OC[C@@H]1[C@@H](c2ccccc2)C2(CN(Cc3ccccn3)C2)N1Cc1cncnc1	-0.59
O=C([C@@H]1N[C@@H]2c3ccc(-c4ccc(F)cc4)c(=O)n3C[C@@H]2[C@H]1CO)N1CCc2ccccc2C1	-0.64
O=C(C1CCCCC1)N1CC(=O)N2[C@H](CO)[C@@H](c3ccc(-c4ccccc4F)cc3)[C@H]2C1	-0.66
CCS(=O)(=O)Nc1ccc2c(c1)C(=O)N(C)[C@@H]1CC[C@@H](CC(=O)NC3CCCCC3)O[C@H]1CO2	-0.47
COc1ccc(S(=O)(=O)Nc2ccc3c(c2)C(=O)N([C@H](C)CO)C[C@H](C)[C@H](CN(C)Cc2ccc(C(F)(F)F)cc2)OCCCC[C@@H](C)O3)cc1	-0.023
OC[C@H]1[C@H](c2ccc(-c3ccccc3)cc2)[C@@H]2CN(Cc3cncnc3)CCCCN12	0.39
N#C[C@@H]1[C@@H](c2ccccc2-c2cccc(F)c2)[C@H](CO)N1C(=O)C1CCOCC1	0.96
CCCC#Cc1ccc([C@@H]2[C@@H](CO)N3CCCCN(C(=O)NC4CCCC4)C[C@H]23)cc1	-4.9*
COCC(=O)N1CCCCN2[C@H](C1)[C@H](c1ccc(-c3cccc(C)c3)cc1)[C@@H]2CO	-3*
C[C@H]1CCCCO[C@H](CN(C)C(=O)Nc2ccccc2)[C@@H](C)CN([C@@H](C)CO)C(=O)c2cc(NC(=O)Nc3ccccc3)ccc2O1	1.4
COCC(=O)N1CCCCN2[C@@H](CO)[C@@H](c3ccc(-c4ccc(OC)cc4)cc3)[C@@H]2C1	0.41
O=C(Nc1ccccc1F)N1CCCCN2[C@H](CO)[C@H](c3ccc(C#Cc4ccccc4)cc3)[C@H]2C1	-2
COc1cccc(C(=O)N2C[C@H]3[C@@H](c4ccccc42)[C@H](CO)N3C(=O)c2cccc(F)c2)c1	2.4
COCC(=O)Nc1ccc2c(c1)[C@@H]1C[C@@H](CC(=O)NCc3ccc4c(c3)OCO4)O[C@H](CO)[C@@H]1O2	-0.12
Cc1noc(C)c1NC(=O)Nc1ccc2c(c1)C(=O)N([C@H](C)CO)C[C@@H](C)[C@@H](CN(C)Cc1ccc3c(c1)OCO3)OCCCC[C@H](C)O2	0.3
O=C(Cc1ccccc1)N1CC(=O)N2[C@H](CO)[C@H](c3ccc(Br)cc3)[C@H]2C1	-1.6
C/C=C/c1ccc(C2[C@@H]3CN(S(=O)(=O)c4ccccc4)C[C@H]2N3)cc1 (stereo partly drawn)	0.064
CN1C(=O)c2cc(NC(=O)C3CCOCC3)ccc2OC[C@@H]2O[C@@H](CC(=O)NCc3ccccc3F)CC[C@H]21	-0.8
COc1ccc2c3c(n(C)c2c1)[C@@H](CO)N(S(C)(=O)=O)CC31CCN(CC2CCCCC2)CC1	0.28
CO[C@H](CN(C)Cc1cc(F)ccc1F)[C@H](C)CN([C@@H](C)CO)S(=O)(=O)c1ccc(C)cc1	2
CO[C@H]1CC[C@H]2CCOc3c(C#N)cccc3C(=O)N(C)C[C@@H](c3ccccc3)CC(=O)N(C)C[C@H]1O2	-0.19
Cc1cccc(-c2ccc([C@H]3[C@@H](CO)N4CCCCN(Cc5ccncc5)C[C@H]34)cc2)c1	-5.9*
COc1ccc2c3c([nH]c2c1)[C@H](CO)N(C(=O)NC(C)C)CC31CCN(C(=O)C2CCCCC2)CC1	-1.1
SMILES	IDE exosite FP
OC[C@H]1[C@H](c2ccc(/C=C/c3ccccc3)cc2)[C@H]2CN(Cc3cccnc3)CCCCN21	-1.9
N#C[C@@H]1[C@H](c2ccccc2)[C@@H](CO)N1C(=O)c1ccccc1F	1.2
COc1ccc(C#Cc2ccc([C@H]3[C@@H](CO)N4CCCCN(C(=O)Nc5ccccc5F)C[C@@H]34)cc2)cc1	1.7
O=C(C1CCCC1)N1CC(=O)N2[C@H](C1)[C@@H](c1ccc(Br)cc1)[C@@H]2CO	2.5
CC(C)C#Cc1ccc([C@H]2[C@@H](CO)N3CCCCN(C(=O)NC(C)C)C[C@H]23)cc1	-1.8
COc1ccc(C#Cc2ccc([C@H]3[C@H](CO)N4CCCCN(C(=O)c5ccncc5)C[C@@H]34)cc2)cc1	2.1
COc1cccc(-c2ccc([C@H]3[C@H](CO)N4C(=O)CN(C(=O)c5ccncc5)C[C@@H]34)cc2)c1	-4.6*
O=C(Nc1ccccc1F)N1CCCCN2[C@H](CO)[C@H](c3ccc(/C=C/c4ccccc4)cc3)[C@@H]2C1	-3.9*
N#Cc1ccc(-c2ccc([C@H]3[C@H]4CN(C(=O)Nc5ccc(F)cc5)CCCCN4[C@H]3CO)cc2)cc1	0.71
COCC#Cc1ccc([C@@H]2[C@@H](CO)N3CCCCN(S(=O)(=O)c4cccc(OC)c4)C[C@@H]23)cc1	3.1
O=C(NC1CCCC1)N1CCCCN2[C@H](CO)[C@H](c3ccc(-c4ccccc4)cc3)[C@H]2C1	-5*
Cc1ccccc1-c1ccc([C@H]2[C@H](CO)N3CCCCN(C(=O)Nc4ccc(F)cc4)C[C@@H]23)cc1	-2.4
COCC(=O)N1CCCCN2[C@@H](CO)[C@H](c3ccc(C#Cc4cccnc4)cc3)[C@@H]2C1	-6.3*
CCC(=O)NC[C@@H]1N[C@@H](CO)[C@H]1c1ccc(-c2cccc(C#N)c2)cc1	4.4
COc1ccccc1-c1ccc([C@H]2[C@@H](CO)N3CCCCN(S(=O)(=O)c4cn(C)cn4)C[C@H]23)cc1	-9.3*
N#C[C@@H]1[C@H](c2ccc(-c3ccccc3F)cc2)[C@H](CO)N1C(=O)C1CCOCC1	-0.72
COc1cccc(-c2ccc([C@@H]3[C@H]4CN(Cc5cncnc5)CCCCN4[C@H]3CO)cc2)c1	-3.9*
COc1cccc(-c2ccc([C@H]3[C@H](CO)N4CCCCN(S(=O)(=O)c5cn(C)cn5)C[C@@H]34)cc2)c1	-0.35
C[C@H]1CN([C@@H](C)CO)C(=O)Cc2cc(NC(=O)c3ccncc3)ccc2O[C@H]1CN(C)C(=O)Nc1ccc(F)cc1	1.8
C[C@@H]1CCCCO[C@@H](CN(C)S(=O)(=O)c2ccc(F)cc2)[C@H](C)CN([C@H](C)CO)C(=O)c2cc(N(C)C)ccc2O1	0.059
CC(C)NC(=O)N1[C@@H]2CNC[C@H]1C2c1ccc(/C=C/c2ccccc2)cc1 (stereo partly drawn)	-1.7
CCS(=O)(=O)Nc1ccc2c(c1)C(=O)N(C)[C@@H]1CC[C@@H](CC(=O)N3CCN(C)CC3)O[C@H]1CO2	0.27
COCC(=O)N1[C@H](CO)[C@@H](c2ccccc2C2=CCCC2)[C@@H]1C#N	-0.82
C[C@H](CO)N1C[C@H](C)[C@H](CN(C)Cc2ccc(Cl)c(Cl)c2)Oc2ccc(NC(=O)CCCN(C)C)cc2C1=O	0.44
COc1cccc(C(=O)Nc2ccc3c(c2)C(=O)N(C)[C@@H]2CC[C@H](CC(=O)N[C@H](C)c4ccccc4)O[C@H]2CO3)c1	0.39
SMILES	IDE exosite FP
O=C(O)C[C@@H]1C=C[C@@H](NC(=O)Nc2cc(F)ccc2F)[C@H](CO)O1	-0.22
Cc1ccc(-c2ccc([C@@H]3[C@H](CO)N4CCCCN(C(=O)c5ccncc5)C[C@@H]34)cc2)cc1	-1.2
C[C@@H]1CN([C@H](C)CO)S(=O)(=O)c2ccc(C#CC(C)(C)O)cc2O[C@H]1CN(C)Cc1ccc(F)cc1	-0.42
O=C(Cc1ccccc1)N1CC(=O)N2[C@H](CO)[C@H](c3ccc(C#CCc4ccccc4)cc3)[C@H]2C1	-4.3*
O=C(Nc1ccccc1F)N1CC(=O)N2[C@@H](CO)[C@H](c3ccc(C#Cc4ccccc4)cc3)[C@@H]2C1	-8.9*
COc1ccccc1-c1ccc([C@@H]2[C@@H](C#N)N(C(=O)NC3CCCCC3)[C@@H]2CO)cc1	-10*
COc1cccc(-c2ccc(C3[C@H]4CNC[C@@H]3N4S(=O)(=O)c3cn(C)cn3)cc2)c1 (stereo partly drawn)	-2.2
COCC(=O)N1CC(=O)N2[C@H](CO)[C@@H](c3ccc(C#CCc4ccccc4)cc3)[C@@H]2C1	-3
CN(C)C(=O)c1ccc(-c2ccc([C@@H]3[C@H](CO)N4CCCCN(CCC(F)(F)F)C[C@@H]34)cc2)cc1	0.98

Assay outcomes from PubChem BioAssay.
